Data reported in ChEMBL document CHEMBL3988442, “University of Dundee, Small-Polar-MMV Screening Library” (2021).
Hit rate of the full screen: of about 67,000 compounds, about 300 (0.45%) showed an effect of 50% or more. For the sample, strong results were picked, then their nearest neighbours and some compounds at random.

Target: Polyketide synthase Pks13 (Mycobacterium tuberculosis (strain ATCC 25618 / H37Rv)) (UniProt I6X8D2)
Assay: Mycobacterium tuberculosis Polyketide synthase 13 Thioesterase (PKS13)
Assay type: functional
Set-up: scale not given: in the data most compounds retested in dose-response had high values
Conditions: 30 µM

Chain of Polyketide synthase Pks13 (Mycobacterium tuberculosis (strain ATCC 25618 / H37Rv)) (I6X8D2 whole entry): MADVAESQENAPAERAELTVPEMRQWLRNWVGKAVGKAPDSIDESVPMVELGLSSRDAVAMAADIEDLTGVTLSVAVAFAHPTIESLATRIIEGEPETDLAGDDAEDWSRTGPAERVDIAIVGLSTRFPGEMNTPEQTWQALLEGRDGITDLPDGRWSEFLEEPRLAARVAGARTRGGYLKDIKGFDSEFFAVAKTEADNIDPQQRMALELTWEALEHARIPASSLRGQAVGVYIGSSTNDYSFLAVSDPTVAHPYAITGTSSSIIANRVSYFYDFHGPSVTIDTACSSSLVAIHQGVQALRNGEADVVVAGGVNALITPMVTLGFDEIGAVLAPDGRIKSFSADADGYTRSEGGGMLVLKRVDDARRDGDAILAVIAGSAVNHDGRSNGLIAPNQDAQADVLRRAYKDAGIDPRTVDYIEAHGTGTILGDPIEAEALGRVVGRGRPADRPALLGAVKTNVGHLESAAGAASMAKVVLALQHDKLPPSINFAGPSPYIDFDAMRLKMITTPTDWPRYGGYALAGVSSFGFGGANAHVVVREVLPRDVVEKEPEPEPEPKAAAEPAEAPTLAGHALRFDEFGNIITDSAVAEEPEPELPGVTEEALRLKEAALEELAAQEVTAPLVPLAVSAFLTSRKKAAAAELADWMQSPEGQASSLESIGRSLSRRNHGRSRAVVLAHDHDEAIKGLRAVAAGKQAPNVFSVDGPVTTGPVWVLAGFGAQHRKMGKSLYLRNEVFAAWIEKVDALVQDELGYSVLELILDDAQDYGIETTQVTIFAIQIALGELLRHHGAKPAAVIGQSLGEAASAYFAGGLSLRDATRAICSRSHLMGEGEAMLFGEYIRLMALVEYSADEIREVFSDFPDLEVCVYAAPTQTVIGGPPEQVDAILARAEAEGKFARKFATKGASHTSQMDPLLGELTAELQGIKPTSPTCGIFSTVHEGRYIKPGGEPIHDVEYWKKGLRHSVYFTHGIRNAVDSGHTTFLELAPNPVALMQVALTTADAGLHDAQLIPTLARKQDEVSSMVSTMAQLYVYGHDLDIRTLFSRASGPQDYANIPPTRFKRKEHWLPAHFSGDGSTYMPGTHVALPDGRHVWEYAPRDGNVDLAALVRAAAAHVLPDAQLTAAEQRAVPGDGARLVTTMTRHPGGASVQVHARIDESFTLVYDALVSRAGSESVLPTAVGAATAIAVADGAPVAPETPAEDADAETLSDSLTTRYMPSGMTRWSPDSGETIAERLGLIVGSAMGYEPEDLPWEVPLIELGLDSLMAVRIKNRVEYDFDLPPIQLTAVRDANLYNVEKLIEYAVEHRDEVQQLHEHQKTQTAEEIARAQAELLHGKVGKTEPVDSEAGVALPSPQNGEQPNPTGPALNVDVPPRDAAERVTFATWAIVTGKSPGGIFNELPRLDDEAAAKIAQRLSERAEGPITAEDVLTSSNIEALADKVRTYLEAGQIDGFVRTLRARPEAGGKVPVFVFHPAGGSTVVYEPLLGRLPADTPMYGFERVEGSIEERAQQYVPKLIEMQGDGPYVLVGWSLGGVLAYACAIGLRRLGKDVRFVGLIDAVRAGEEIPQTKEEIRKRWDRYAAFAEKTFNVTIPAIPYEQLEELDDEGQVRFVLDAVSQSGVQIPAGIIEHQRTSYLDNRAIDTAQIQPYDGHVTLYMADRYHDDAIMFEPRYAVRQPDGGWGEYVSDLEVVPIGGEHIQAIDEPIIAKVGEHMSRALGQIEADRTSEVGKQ

Going from `COCCN1C[C@H]2CN(Cc3cccc(OC(F)(F)F)c3)CCN2C1=O` to `COCCN1C[C@H]2[C@@H](C1)N(C(=O)COc1ccccc1)CC[C@H]2OC`, the Percent Effect rises from -30.8% to -22.6%.

Going from `Cc1cc(CNC(=O)[C@H]2CCCCN2C(=O)OC(C)(C)C)on1` to `Cc1ccc(CNC(=O)C2CCCCN2C(=O)OC(C)(C)C)cn1` (stereo not drawn), the Percent Effect rises from -8.92% to 56.8%.

Compared with `CC(C)(C)OC(=O)N1CCCCC1C(=O)NCc1cc[nH]n1` (stereo not drawn), `Cc1ccc(NC(=O)c2nc3c(s2)CCCN3C(=O)C2CC2)cn1` is higher in Percent Effect: -18.2% for the first, 56.3% for the second.

First: COc1cc(N2C[C@@H]3COC[C@]3(COCc3cccc(C)n3)C2)ncn1
Second: Cc1cccc(CN2C[C@@H]3COC[C@]3(CNC(=O)N3CCCC3)C2)n1
The Percent Effect of the first is lower: -18.9% for the first, -7.01% for the second.

First: COc1ccc2nc(C[C@@H]3C[C@@H](C(C)C)[C@H](CN(C)C)C=C3C)[nH]c2n1
Second: COc1ccc2nc(C[C@@H]3C[C@@H](C(C)C)[C@H](CN)C=C3C)[nH]c2n1
The Percent Effect of the first is lower: -71.1% for the first, 56.2% for the second.

First: COc1ccc2[nH]c(C[C@@H]3C[C@@H](C(C)C)[C@H](CN(C)C)C=C3C)nc2c1
Second: COc1ccc2c(C(=O)N(C)C)cc(-c3cnc(N)nc3)nc2c1
The Percent Effect of the first is lower: 1.51% for the first, 75.3% for the second.

Going from `CCn1nc(C)cc1C(=O)N1C[C@@H]2C[C@@H](c3nnc(C)[nH]3)O[C@@H]2C1` to `COc1ncccc1C(=O)N1CC[C@H]2C[C@@H](C)O[C@@H]2C1`, the Percent Effect rises from -31.5% to -30.1%.

First: Cc1ccc2nc(-c3cnc(N)nc3)cc(C(=O)N(C)C)c2c1
Second: CN(C)C(=O)c1cc(-c2cnc(N)nc2)nc2cc(F)ccc12
The Percent Effect of the first is higher: 1.85% for the first, -19.1% for the second.

Going from `COc1ccc(C(=O)N2CC[C@@H]3[C@H](CC2)N(C)CCS3(=O)=O)cc1` to `Cc1ccc(CS(=O)(=O)N2CC[C@H]3[C@H]2CCN3C)cc1`, the Percent Effect rises from -17.1% to 37.1%.

Compared with `Fc1cccc(CN2C[C@@H]3CN(c4ncccn4)C[C@@H]3C2)c1`, `c1ccc(NC[C@@H]2CCC[C@@H]3CN(Cc4cccnc4)C[C@@H]32)nc1` is lower in Percent Effect: -4.52% for the first, -17.4% for the second.

First: Cn1c(Cn2ncc(N3CCCCC3)cc2=O)nc2ccccc21
Second: Cn1c(Cn2ncc(N3CCCC3)cc2=O)nc2ccccc21
The Percent Effect of the first is higher: 91% for the first, -18.2% for the second.

First: CN(C)c1cnn(Cc2nc3ccccc3n2C)c(=O)c1
Second: CN(C)C[C@]12COC[C@H]1CN(Cc1ccc3ccccc3n1)C2
The Percent Effect of the first is lower: -19.4% for the first, -18.2% for the second.

Going from `CCOc1ccc2nc(CN3CCC(CN)C3)ccc2c1` (stereo not drawn) to `CCOc1ccc2nc(CN3CCOC(CN)C3)ccc2c1` (stereo not drawn), the Percent Effect rises from -11.4% to 70.3%.

Going from `CCOc1ccc2nc(CN3CCC(CNC(C)=O)C3)ccc2c1` (stereo not drawn) to `Cn1nccc1NC(=O)c1cccc(CN2C[C@H]3CC[C@@H](C2)N3)c1`, the Percent Effect rises from -18.1% to -14.8%.

Going from `Oc1cccc(CN2C[C@H]3CC[C@@H]2CN(Cc2ccc(F)cc2)C3)c1` to `c1ccc(-c2cc(CN3C[C@@H]4CC[C@H](C3)N(CC3CCC3)C4)on2)cc1`, the Percent Effect falls from -36.6% to -48.3%.

Compared with `Cc1ccc(-c2nnc([C@H]3CCN(C4CCC4)C3)o2)cc1`, `Clc1ccc(-c2nnc([C@H]3CCN(C4CCCCC4)C3)o2)cc1` is lower in Percent Effect: 11.8% for the first, -3.49% for the second.

First: CN(C)c1ccc(-c2nnc([C@H]3CCN(C4CCCCC4)C3)o2)cc1
Second: Cn1cncc1-c1nnc([C@H]2CCN(Cc3cccnc3)C2)o1
The Percent Effect of the first is higher: 58.9% for the first, -26% for the second.

Compared with `O=C(c1ccccc1)N1C[C@@H]2CC[C@H](C1)N(C(=O)CN1CCOCC1)C2`, `CSc1ncccc1C(=O)N1C[C@H]2CC[C@@H]1CN(c1cnccn1)C2` is higher in Percent Effect: -38.5% for the first, -2.08% for the second.

Going from `N#Cc1cc(C#N)c(SCC(=O)Nc2ccc(F)cc2)nc1N` to `N#Cc1cc(C#N)c(SCCC(=O)Nc2ccc(F)cc2)nc1N`, the Percent Effect falls from 65.2% to -20.2%.

First: N#Cc1cc(C#N)c(SCC(=O)NCc2ccc(F)cc2)nc1N
Second: O=C(Nc1cnc(N2CCOCC2)nc1)c1ccc(C(F)(F)F)cc1
The Percent Effect of the first is lower: -6.72% for the first, 106% for the second.

Going from `C=Cn1ncc(CN2C[C@@H]3C[C@@H](O)CN3C[C@@H]2Cc2ccccc2)c1C` to `CC(=O)N1C[C@@H](c2ccsc2)[C@@H]2CN(Cc3ccccc3Cl)CC[C@@H]21`, the Percent Effect rises from -6.39% to 9.76%.

First: O=S(=O)(Nc1cnc(N2CCOCC2)nc1)c1ccc(C(F)(F)F)cc1
Second: COCC(=O)Nc1cnc(N2CCOCC2)nc1
The Percent Effect of the first is lower: -20.2% for the first, -16% for the second.

First: Cc1ccc(CN2CC[C@H]3OCC[C@@H](C(=O)N4CCCCO4)[C@@H]3C2)o1
Second: c1coc(CN2C[C@@H]3CCCO[C@@H]3[C@H](N3CCCC3)C2)c1
The Percent Effect of the first is higher: 16.9% for the first, -16.1% for the second.

First: CN(C)C[C@H]1OC[C@@H]2CN(C(=O)NCc3cccnc3)CC[C@@H]21
Second: O=C(C1CCOCC1)N1C[C@@H]2[C@@H](C1)OCC(=O)N2Cc1ccncc1
The Percent Effect of the first is higher: 1.8% for the first, -12.1% for the second.

Compared with `COc1ccc(NC(C)C(=O)N2CCN(c3ncccn3)CC2)cn1` (stereo not drawn), `COc1ccc(NC(C)C(=O)N2CCN(c3ccccc3)CC2)cn1` (stereo not drawn) is higher in Percent Effect: 4.94% for the first, 31.4% for the second.

Compared with `COc1ccc(NC(C)C(=O)N2CCCC2)cn1` (stereo not drawn), `Cc1ccc(NC(=O)c2nc3c(s2)CCCN3C(C)C)cn1` is lower in Percent Effect: 67.9% for the first, -9.2% for the second.

Compared with `CCc1noc(CN(CCC2CCCCC2)CC(N)=O)n1`, `CC(C)c1noc(CN(CCC2CCCCC2)CC(N)=O)n1` is lower in Percent Effect: 6.76% for the first, -4.56% for the second.

Going from `CC(C)(C)c1nc(CN(CCC2CCCCC2)CC(N)=O)no1` to `Cn1cncc1-c1nnc([C@H]2CCN(CC(C)(C)C)C2)o1`, the Percent Effect falls from 57.2% to 25.7%.

Compared with `O=C(O)c1ccc2ccc(N3CCN(CC4CC4)CC3)n2c1`, `CN1CCCC[C@@H]2[C@H]1[C@@H](c1ccccc1)CCN2S(=O)(=O)N1CCCC1` is lower in Percent Effect: 9.49% for the first, -11% for the second.

Going from `CC(=O)N1CCCc2sc(C(=O)Nc3ccc(C)nc3)nc21` to `CS(=O)(=O)NCc1cc(-c2cc(F)cc(F)c2)nc(N2CC[C@H](O)C2)n1`, the Percent Effect rises from -22.2% to 147%.

Going from `CC[C@H]1CN2CC[C@H]1C[C@@H]2CNC(=O)Nc1cccc(C(F)(F)F)c1` to `Cc1cnn(CCNCC(=O)NCCOc2ccccc2)c1`, the Percent Effect rises from -29.8% to -11.4%.

Going from `Cc1cnn(CC(C)NCC(=O)NCCc2cccs2)c1` (stereo not drawn) to `Cc1cnn(CC(C)NCC(=O)NCCOc2ccccc2)c1` (stereo not drawn), the Percent Effect rises from -15.2% to 95.2%.

Going from `CS(=O)(=O)NCc1cc(-c2cc(F)cc(F)c2)nc(N2CCOCC2)n1` to `CS(=O)(=O)NCc1cc(-c2cc(F)cc(F)c2)nc(N2CCCC2)n1`, the Percent Effect falls from 22.5% to 22.1%.

First: Cn1cncc1-c1nnc([C@H]2CCN(Cc3ncc[nH]3)C2)o1
Second: CSCCCN1C[C@H]2CC[C@@H]1CN(Cc1[nH]cnc1C)C2
The Percent Effect of the first is higher: 61% for the first, -11.9% for the second.
